# Where “and” joins values, the source holds several entries; their conditions need not be identical. Equal entries are not always repeated. Out of some 340,000 compounds screened, about 1,000 (0.29%) were called active. Rule as the data show it: inconclusive = inhibition above about 29% without an active follow-up result; inactive = below that. Not all results are given here. Measured potencies and affinities stand elsewhere.
# Biological target: Genome polyprotein (Dengue virus type 2 (strain 16681-PDK53)) (UniProt P29991)
# Experiment: flavivirus cap methylation enzyme inhibition – biochemical, confirmation dose response, primary screen (AID 588689)
# Details: Dengue-2 NS5 methyltransferase capping enzyme assay, at 25 µM, stronger effect = higher value
# [1] = measured here: pilot screen replicate inhibition
SMILES,inhibition,inhibition [1] [%]
CN(C)C1=NC[C@H](Cc2ccccc2)N1CC1CCC(C(C)(C)C)CC1 (some centres not stated),0.79% (inactive),–
Cc1ccc([C@@H]2CC=C(C(=O)O)[C@H](c3ccccc3)N2S(=O)(=O)c2ccc(C)cc2)cc1,-3.2% (inactive),–
Cc1ccc(S(=O)(=O)N2[C@@H](c3ccc(Cl)cc3)C(C(=O)O)=CC[C@H]2c2ccc(Cl)cc2)cc1,13.5% (inactive),–
Cc1ccc([C@@H]2CC=C(C(=O)O)[C@H](c3ccc(Cl)cc3)N2S(=O)(=O)c2ccc(C)cc2)cc1,19.5% (inactive),–
Cc1ccc(S(=O)(=O)N2[C@@H](c3ccc(C(C)(C)C)cc3)C(C(=O)O)=CC[C@H]2c2ccc(C(C)C)cc2)cc1,-2.65% (inactive),0.6
Cc1ccc(S(=O)(=O)NCCC(=O)OCC(=O)N(Cc2ccccc2)C(C)(C)C)cc1,7.2% (inactive),–
CC1(C)CC2CC(C)(CN2C(=O)COC(=O)c2cccc([N+](=O)[O-])c2)C1 (configuration not stated),6.17% (inactive),–
CC(C(=O)Nc1ccccc1F)N1C(=O)c2ccccc2C1=O (configuration not stated),4.32% (inactive),–
CC(C(=O)Nc1ccc2c(c1)OCO2)N(C)CC(=O)Nc1ccc(Cl)cc1 (configuration not stated),2.29% (inactive),–
Cc1ccc2c(C(=O)CN3CCCCC3CCO)c(C)[nH]c2c1 (configuration not stated),-12.1% (inactive),–
Cc1ccc(N2CN(Cc3ccco3)CNC2=S)cc1,-4.68% (inactive),–
CC(OC(=O)C1CC1C)C(=O)Nc1ncc(Cl)cc1Cl (configuration not stated),-5.81% (inactive),–
O=S(=O)(Nc1nc2ccccc2nc1NCc1ccco1)c1ccc(F)cc1,21.1% (inactive),–
O=S(=O)(Nc1nc2ccccc2nc1NCc1ccco1)c1ccccc1,26.3% (inactive),–
CCCNC(=O)NC(=O)c1cnccc1C(F)(F)F,3.85% (inactive),–
CC1=NOC(=O)/C1=C/c1ccc(O)c(Cl)c1,6.53% (inactive),–
CC1=NOC(=O)/C1=C/c1ccc(O)cc1,33.3% (inactive),–
CCN(CC)c1ccc(/C=C2/C(=O)ON=C2C)cc1,-145% (inactive),–
CC1=NOC(=O)/C1=C/c1ccc(O)c(Br)c1,-9.14% (inactive),–
CCc1nc(SCC(=O)NCCc2ccccc2)n[nH]1,0% (inactive),–
CCCC(c1nnnn1C(C)(C)CC)N1CCN(C(=O)c2ccco2)CC1 (configuration not stated),3.16% (inactive),–
O=C(c1cccc(S(=O)(=O)Nc2ccc(Br)cc2)c1)N1CCCC1,-8.06% (inactive),–

SMILES,inhibition,inhibition [1] [%]
COc1ccc(S(N)(=O)=O)cc1C(=O)NNC(=O)c1cccc(S(=O)(=O)N2CCOCC2)c1,3.75% (inactive),–
Cc1ccc(C)c(S(=O)(=O)N2CCCC2CNC(=O)C(=O)NCc2ccco2)c1 (configuration not stated),0% (inactive),–
O=C(CN1CCC(c2nc3ccccc3s2)CC1)N1CCCCC1,-11.7% (inactive),–
O=C1C=CC(=O)N1c1ccccc1N1C(=O)C=CC1=O,5.05% (inactive),–
O=C1c2ccccc2C(=O)N1N(c1ccccc1)c1ccccc1,0% (inactive),–
NC(=O)c1ccc(NCCCN2CCOCC2)c([N+](=O)[O-])c1,-4.51% (inactive),–
CC(=O)N1CCN(c2nc(N)c(C#N)c(CC#N)c2C#N)CC1,-8.51% (inactive),–
COc1ccc(S(=O)(=O)N2CCOCC2)cc1NC(=O)COC(=O)C1CC1C (configuration not stated),-7.51% (inactive),–
CCCCc1nc2ccc(S(=O)(=O)O)cc2[nH]1,-2.87% (inactive),–
CC1=NN(c2ccccc2)C(=O)C1N=Nc1ccc(S(N)(=O)=O)cc1 (configuration not stated),-3.93% (inactive),–
CCN(CC)CCNC(=O)Cn1c(=O)c2cccn2c2ccc(F)cc21,-0.65% (inactive),–
O=C(CNC(=O)c1ccc(Br)o1)NNC(=O)COc1ccccc1Cl,1.1% (inactive),–
COc1ccc2c(c1)-c1nc(/N=C/c3ccccc3O)sc1CC2,29.6% (inactive),–
COc1ccc2c(c1)-c1nc(/N=C/c3ccc(O)c(OC)c3)sc1CC2,27.5% (inactive),–
Oc1c(CN2CCOCC2)ccc(CN2CCOCC2)c1O,25.3% (inactive),–
Oc1c(CN2CCOCC2)cc(CN2CCOCC2)c(O)c1CN1CCOCC1,20.2% (inactive),–
C=CC(n1cncn1)C(O)(c1ccccc1)c1ccccc1 (configuration not stated),-1.2% (inactive),–
O=C1C(Nc2ccc(O)cc2)=C/C(=N/S(=O)(=O)c2cccs2)c2ccccc21,22.4% (inactive),–
COC(=O)c1ccccc1NC1=C/C(=N\S(=O)(=O)c2cccs2)c2ccccc2C1=O,7.26% (inactive) and 0.39% (inactive),–
Cc1ccc(NC2=C/C(=N/S(=O)(=O)c3cccs3)c3ccccc3C2=O)cc1C,1.44% (inactive),–
Cc1ccc(S(=O)(=O)/N=C2\C=C(Nc3cccc(C(=O)O)c3)C(=O)c3ccccc32)c(C)c1,13.2% (inactive),–
Cc1ccc(S(=O)(=O)/N=C2\C=C(Nc3cccc(C(=O)O)c3)C(=O)c3ccccc32)cc1,9.52% (inactive),–

SMILES,inhibition,inhibition [1] [%]
CCc1ccc(S(=O)(=O)/N=C2\C=C(Nc3cccc(C(=O)O)c3)C(=O)c3ccccc32)cc1,5.86% (inactive),–
CCc1ccc(S(=O)(=O)/N=C2\C=C(Nc3ccc(C(=O)O)cc3)C(=O)c3ccccc32)cc1,26.1% (inactive),–
O=C1C(Nc2ccccc2)=C/C(=N/S(=O)(=O)c2cccs2)c2ccccc21,0% (inactive),–
CCOC(=O)C1(CC2CCCCO2)CCN(Cc2c(C)cc(C)cc2-n2cccn2)CC1 (configuration not stated),-10.8% (inactive),–
COc1ccc(S(=O)(=O)N2CCCCC2)cc1NC(=O)COC(=O)c1ccco1,-2.61% (inactive),–
O=C(Nc1ccc(F)cc1)OCCOc1ccc([N+](=O)[O-])cc1,-1.94% (inactive),–
CC(C)(C)OC(=O)COc1cc(F)ccc1[N+](=O)[O-],-8.99% (inactive),–
Cc1cc(NC(=O)C2C3C(=O)N(CCC(C)C)C(C(=O)NCc4ccccc4)C34C=CC2(C)O4)no1 (configuration not stated),-10.5% (inactive),–
Cc1ccc(C(C)C)c(OCC(=O)NCC(c2cccs2)N2CCOCC2)c1 (configuration not stated),0.74% (inactive),–
Cc1ccc(-n2c(-c3ccc(Cl)cc3Cl)n[nH]c2=S)cc1,-16.5% (inactive),-6.44
COc1ccc(NS(=O)(=O)c2csc(C(=O)N3CCCC3)c2)c(OC)c1,-6.24% (inactive),–
O=C(COC(=O)Cc1n[nH]c(=O)c2ccccc12)NNC(=O)c1ccc(Br)cc1,-4.04% (inactive),–
CCC(=O)Nn1c(C)nnc1C,-2.7% (inactive),–
CCc1ccc([C@@H]2CC=C(C(=O)O)[C@H](c3ccc(Br)cc3)N2S(=O)(=O)c2ccc(C)cc2)cc1,25.8% (inactive),10.7
Cc1ccc(S(=O)(=O)N2[C@@H](c3ccc(C(C)(C)C)cc3)C(C(=O)O)=CC[C@H]2c2ccc(Cl)c(Cl)c2)cc1,9.77% (inactive),–
Cc1ccc([C@H]2C(C(=O)O)=CC[C@@H](c3ccc(C)cc3)N2S(=O)(=O)c2ccc(C)cc2)cc1,5.29% (inactive),-0.615
Cc1ccc([C@H]2C(C(=O)O)=C[C@@H](CC3CCCC3)N2S(=O)(=O)c2ccc(C)cc2)cc1,20.2% (inactive),–
Cc1ccc(S(=O)(=O)N2[C@@H](c3ccc(Cl)cc3)C(C(=O)O)=C[C@H]2CC2CCCC2)cc1,19.2% (inactive),4.89
Cc1ccc(S(=O)(=O)N2[C@@H](c3ccc(Br)cc3)C(C(=O)O)=CC[C@H]2c2cccc(Cl)c2)cc1,-1.32% (inactive),1.82
Cc1ccc(S(=O)(=O)N2[C@@H](c3ccccc3)C(C(=O)O)=CC[C@H]2c2ccc(Cl)c(Cl)c2)cc1,10.4% (inactive),–
Cc1ccc(S(=O)(=O)N2[C@@H](c3ccc(Cl)cc3)C(C(=O)O)=CC[C@H]2c2ccc(Cl)c(Cl)c2)cc1,27.3% (inactive),–
O=C(N/N=C/c1cc(Br)c(Br)o1)c1cc2ccccc2o1,-5.43% (inactive),–

SMILES,inhibition,inhibition [1] [%]
O=C1CCC[C@@H]2C[C@@]3(C[C@@H]4CCN1[C@H]24)Nc1cc(Cl)ccc1NC3=NCc1ccccc1,-11.9% (inactive),–
O=C(NCCCc1ccccc1)c1cccc(NC(=O)C2CCCCC2)c1,-8.46% (inactive),–
COc1ccc(C2=NN(C(=O)c3ccc(Cl)c([N+](=O)[O-])c3)C(c3ccccc3)C2)cc1 (configuration not stated),-4.55% (inactive),–
Cc1ccc(NC(=S)NN2CCN(C)CC2)c(C)c1,3.57% (inactive),–
Cn1c2cc(C#N)sc2c2cnn(Cc3ccc(F)cc3)c(=O)c21,-9.27% (inactive),-3.06
Cc1ccccc1-c1cc(C(=O)NCc2cccc(C(F)(F)F)c2)n(CC2CC(c3cccnc3)=NO2)n1 (configuration not stated),5.79% (inactive),–
CCOc1ccccc1C=NNc1ccc([N+](=O)[O-])cn1,-10.8% (inactive),–
Cc1ccc(-c2cc(C(=O)N3CCC(C)CC3)c3ccccc3n2)cc1,-0.67% (inactive),–
COc1nnc(-c2ccccc2)s1,-4.6% (inactive),–
Cc1ccc(S(=O)(=O)N2[C@@H](c3ccc(Br)cc3)C(C(=O)O)=CC[C@H]2c2ccc(Cl)cc2)cc1,26.7% (inactive),–
O=C(O)C1=CC[C@@H](c2ccc(Cl)cc2)N(S(=O)(=O)c2ccc(Cl)cc2)[C@H]1c1ccccc1,15.7% (inactive),–
CCCCC1CCC(C(=O)NCC(c2ccco2)N2CCOCC2)CC1 (configuration not stated),-3.1% (inactive),–
CCCCCn1c(=O)c(C(=O)OCC)c(O)c2ccccc21,-0.68% (inactive),–
CCn1c(=O)c(-c2ccccc2)c(O)c2ccccc21,0% (inactive),–
CCCCn1c(=O)c(-c2ccccc2)c(O)c2ccccc21,-4.09% (inactive),–
CCCCn1c(=O)c(C(=O)OCC)c(O)c2ccccc21,3.24% (inactive),–
O=C1C(=Cc2ccncc2)CCCc2ccccc21,-20.6% (inactive),–
O=C(NC(=S)N1CCCCCC1)c1cccc([N+](=O)[O-])c1,-2.29% (inactive),–
O=C(Cn1cc(C(F)(F)F)ccc1=O)NCCc1ccc(Cl)cc1Cl,-0.73% (inactive),–

# From PubChem BioAssay AID588689 (Southern Research Specialized Biocontainment Screening …, 2011)
